The values that follow come from ChEMBL document CHEMBL4513216, “Probing the Open Global Health Chemical Diversity Library for Multistage-Active Starting Points for Next-Generation Antimalarials” (ACS Infect Dis, 2020).

Hit rate of the full screen: of about 68,000 compounds, about 2,700 (4%) showed an effect of 50% or more. The sample holds strong results, similar compounds and a random draw of the others, so the mix is not that of the screen.

In the test the test system is Plasmodium berghei. The test is described as follows: Screen against P. berghei liver stage (PbLuc), transformed with Luciferase, at 2uM. Type of test: functional, HepG2. Conditions: tested at 2 uM.
On to `COCCCN1CCN(C(=O)C(c2cccc(F)c2)N(C)C)CC1` (centres undefined), for which the INHIBITION stood at 60.13%. The value for `COc1cc(C(=O)NS(=O)(=O)c2cccc(C#N)c2)cc(OC)c1Br` was 41.76%. Regarding `CC(NC(=O)CCn1cccn1)c1ccc2c(c1)OCCO2` (centres undefined), the INHIBITION is on record as -17.31%.

For the compound `CC(=O)N[C@@H]1CN(C2CCN(c3ccccc3F)CC2)C[C@H]1C(C)C`, the INHIBITION is reported as 7.67%.

With `CNS(=O)(=O)CCNC(=O)c1coc(COc2ccc(F)cc2)n1`, the INHIBITION was -38.4%.

Regarding `CC(C)CN1CCc2[nH]cnc2C12CCN(C(=O)c1cccnc1)CC2`, the INHIBITION is on record as 0.3%. For `Cc1nc(-c2cnn(C)c2)sc1C(=O)NCc1cccc(CN(C)C)c1`, the INHIBITION is -6.4%. `O=S(=O)(NCCCn1cncn1)c1ccc2c(c1)CCO2`: the INHIBITION was -9.13%. On to `Cc1nc(C2CCCN2C(=O)Cc2cccc(F)c2)nc(O)c1C` (centres undefined), for which the INHIBITION is 27.81%. In the case of `CC[C@H]1CN2CC[C@H]1C[C@@H]2CNC(=O)c1ccco1`, the INHIBITION worked out at 9.42%.

For the compound `CN(C)c1ccc(CN2C[C@@H]3CC[C@H]2CN(C2CCOCC2)C3)cn1`, the INHIBITION came out at 25.52%.

In the case of `Cc1cccc(C2CCCN2C(=O)CN(C)S(C)(=O)=O)c1C` (centres undefined), the INHIBITION is -73.81%. With `COc1ccsc1C(=O)Nc1cc(CN2CCOCC2)ccc1C`, the INHIBITION is reported as 37.63%. Take `CCN(CC1CCOC1)C(=O)c1ccccc1N1CCOCC1` (centres undefined): the INHIBITION is given as -45.72%. As to `CC(N(C)Cc1nc2c(cnn2C)c(=O)[nH]1)C(C)(C)C` (centres undefined), the INHIBITION is 62.46%.

For `CC(C)Oc1ncc(C(=O)N2CCC(NC(=O)C3CC3)CC2)cc1Cl`, the INHIBITION turned out to be -58.69%. For `Cc1nc(CN2CCC(C(=O)O)(n3ccc(-c4ccco4)n3)CC2)co1`, the INHIBITION is listed as -26.72%. Turning to `CC1CN(c2ncnc3c2cnn3C)CCN1c1nccs1` (centres undefined), the INHIBITION is on record as 57.16%. With `Cc1ccc(CN2CCC3(CC2)C(=O)NCCN3CC2CC2)o1`, the INHIBITION is reported as 8.62%. In the case of `CN(C)CC1CN(Cc2nc(-c3cccnc3)no2)CCO1` (centres undefined), the INHIBITION was determined as 52.17%. On to `Cc1nsc(N2CCN(C(=O)Nc3ccc4[nH]ccc4c3)CC2)n1`, for which the INHIBITION came out at 57.75%.

Take `COCCC1(CNC(=O)Nc2ccnc(C)c2)CCCC1`: the INHIBITION is listed as -37.69%. The figure for `CC(C)CN1CC[C@@H]2[C@H](CC1)N(C(=O)c1ccccc1)CCS2(=O)=O` is -1.31%; for `Cc1cncc(C2CCCN(C(=O)c3ccc(C)[nH]c3=O)C2)n1` (centres undefined) it is 17.71%. The value for `N#CC1(C(=O)NCC2CCC3(CCNCC3)O2)CC1` (centres undefined) was 49.07%; that for `CC(C)c1cc(NC2CCN(C(=O)N3CCCC3)CC2)ncn1` was 52.98%. For the compound `Cn1c(N2CCOCC2)nc2cc(C(=O)N3CCC(O)(CO)C3)ccc21` (centres undefined), the INHIBITION came to -2.63%.

Consider `COc1ccc(OCCN(C)CCCn2cnc3c(N)ncnc32)cc1`, for which the INHIBITION is given as 36.29%. Turning to `Cc1nc(-c2nnc[nH]2)sc1C(=O)N1CCCC1c1ccsc1` (centres undefined), the INHIBITION is recorded as -26.81%. `O=C(CCN1CCCC1=O)Nc1cnn(-c2ccccc2Cl)c1`: the INHIBITION turned out to be 25.35%. Regarding `Cc1ccccc1[C@@H]1CN(Cc2ccc(C(F)(F)F)nc2)C[C@H]1C(=O)O`, the INHIBITION stood at 67.28%. `COc1ccc(Cl)cc1CS(=O)(=O)Cc1nc(C2CC2)no1`: the INHIBITION is given as 7.46%. The figure for `Oc1cc(-c2cccs2)nc(C2CCCN(CC3=CCCOC3)C2)n1` (centres undefined) is 51.88%.

With `COCCCNc1c(C#N)c2c(c3nncn13)CN(C)CC2`, the INHIBITION was found to be 52.23%. `Cc1cc(C(=O)N2C[C@@H]3COC[C@]3(CN(C)C)C2)c(C)o1`: the INHIBITION is on record as 39.57%. The figure for `O=C1COC2(CCN(Cc3cccs3)CC2)CN1c1ccccc1` is -10.6%. For the compound `CC(C)(C)S(=O)(=O)CCNC(=O)NCCCc1cccc(F)c1`, the INHIBITION is recorded as 26.02%. As to `CS(=O)(=O)N1C[C@H]2CN(CC3CC3)C(=O)[C@H]2C1`, the INHIBITION is -30.69%.

In the case of `O=C1NCCN1C1CCCN(Cc2nnc(-c3ccc(F)cc3)o2)C1` (centres undefined), the INHIBITION was -43.47%. With `CNc1cccc(C2CCCN(C(=O)c3cccnc3)C2)n1` (centres undefined), the INHIBITION is -23.48%. Consider `COc1cc(O)ccc1CN1CCN(C2CCc3ccccc3C2)CC1` (centres undefined), for which the INHIBITION is 31.9%. Take `CCC(=O)c1cccc(S(=O)(=O)NC(C)C#N)c1` (centres undefined): the INHIBITION stood at 31.51%. As for `CC(=O)N1CCC(Cc2ccc(-c3ccnn3C)nc2)CC1`, the INHIBITION stood at 35.19%. In the case of `O=C(c1cccc(-n2cccn2)c1)N1CCOC(CCO)C1` (centres undefined), the INHIBITION amounted to 62.51%. As to `Cc1cc(N2CCCCC2)c(C#N)c(C)n1`, the INHIBITION is recorded as 54.44%. With `C[C@H]1CN2C[C@H](O)CC2CN1Cc1ccc2nccnc2c1` (some centres undefined), the INHIBITION was -36.08%. Take `O=C(NCC1(O)CCSC1)c1ccoc1` (centres undefined): the INHIBITION is 22.4%. The value for `CN(Cc1ccc(F)cc1F)Cc1cc2c(cc1Br)OCCO2` was 45.66%; that for `CCC(CC)c1cc(CNC(=O)N2CCOC(C)C2)on1` (centres undefined) was -40.76%.

Consider `O=C(CC1CC1)N[C@@H]1CN(Cc2ccoc2)C[C@@H]2CCCO[C@@H]21`, for which the INHIBITION came out at 35.89%. Consider `Cc1nc(CNC(=O)Nc2cc(F)ccc2N2CCN(C)CC2)no1`, for which the INHIBITION was found to be 29.53%. For `O=C(C1CC1)N1CCN(c2ccc(-n3cncn3)nn2)CC1`, the INHIBITION worked out at 42.14%.

Consider `CCCc1nccn1-c1ccc(C(O)CN2CCOCC2)cc1` (centres undefined), for which the INHIBITION was determined as 62%. Turning to `Cc1cnn(CCNC(C)C(=O)Nc2ccc(Cl)cn2)c1` (centres undefined), the INHIBITION was 67.44%.
